This is a sample that favours compounds with a hit; in the whole collection about 28% have one here.
CYP2C9 inh = blockers of cytochrome P450 2C9 activity – biochemical, luminescence, ADME assay, primary screen; inhibition, % at 5 µM; AID 777, 2007; CYP2C9 Supersomes, luciferin-H conversion; 96,000 compounds, 20% hits;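 active means blocking of liver enzyme CYP2C9 beyond about 50% at 5 µM, limit read from the data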
CYP2C19 act = human CYP2C19 activators, primary screen, biochemical, luminescence; Cytochrome P450 2C19 (Homo sapiens), P33261; recombinant CYP2C19, luciferin-H EGE luminescence; stronger effect = higher value; 0 = fully inhibited enzyme, 1 = untreated enzyme; activation factor at 5 µM; 96,000 tested, under 10 active;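 active means activation factor of at least 2 at 5 µM in the primary screen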
Target sequence (P33261 whole entry, looked up): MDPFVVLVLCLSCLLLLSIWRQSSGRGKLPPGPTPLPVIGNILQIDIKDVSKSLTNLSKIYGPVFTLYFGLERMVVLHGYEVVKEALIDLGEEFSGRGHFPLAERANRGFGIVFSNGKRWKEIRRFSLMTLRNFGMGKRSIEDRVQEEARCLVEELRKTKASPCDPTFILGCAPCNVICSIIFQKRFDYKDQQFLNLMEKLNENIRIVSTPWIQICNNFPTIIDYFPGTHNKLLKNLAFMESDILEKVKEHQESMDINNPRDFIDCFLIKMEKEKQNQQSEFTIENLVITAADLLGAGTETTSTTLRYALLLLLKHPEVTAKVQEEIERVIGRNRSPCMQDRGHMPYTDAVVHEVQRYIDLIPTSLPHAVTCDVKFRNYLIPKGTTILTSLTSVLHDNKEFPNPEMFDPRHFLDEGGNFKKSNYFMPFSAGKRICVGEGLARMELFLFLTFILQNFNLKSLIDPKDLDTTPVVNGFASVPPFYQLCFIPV
DAT uptake mod = changed hDAT dopamine uptake under cocaine IC80, either direction, primary screen, cocaine antagonist project, cell-based, LLC-PK1 hDAT, [14C]-dopamine uptake, MLSMR | LLC-PK1 hDAT cells, [14C]-dopamine uptake with cocaine IC80; actives deviate in either direction | B-score at 10 µM | 110,000 compounds, 1.3% hits | AID 449768, 2010;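 active means Z score or B-score, a plate-position-corrected score, falls beyond the plate's 99.7% confidence bounds, in either direction; inactive means both scores lie inside the 99.7% bounds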
CYP2C19 inh = blockers of cytochrome P450 2C19 activity – biochemical, luminescence, ADME assay, primary screen | P33261 | 96,000 compounds, 21% hits | AID 778, 2007 | CYP2C19 Supersomes, luciferin-H EGE luminescence, 30 min | inhibition, % at 5 µM;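 active means CYP2C19 inhibition above a set limit at 5 µM in the primary screen, cut at about 50% in these data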
CYP2C9 activ = human CYP2C9 activators, primary screen, biochemical, luminescence. Cytochrome P450 2C9 (Homo sapiens), P11712. recombinant CYP2C9, luciferin-H conversion; stronger effect = higher value; factor 1 = untreated enzyme, 0 = blocked. activation factor at 5 µM. 96,000 compounds, 1.4% hits. AID 1024, 2008;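 active means activation factor of 2 or more for CYP2C9 at a 5 µM dose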
D1 allo mod = D1 CRE-luciferase signal change, two-sided – cell-based, HEK293 D1, dopamine EC30, D1 allosteric modulator project, primary screen | D(1A) dopamine receptor (Homo sapiens), P21728 | dopamine EC30 potentiation; actives deviate in either direction | B-score at 10 µM | 58,000 compounds, 5.9% hits | AID 641, 2007;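 active means luminescence count or its row- and column-corrected plate score outside the 99.7% band of the plate's sample wells, on either side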
A number is an active result; i = inactive; nt = no result given; ! = not active in a repeat.

SMILES | CYP2C9 inh | CYP2C19 act | DAT uptake mod | CYP2C19 inh | CYP2C9 activ | D1 allo mod
COC(=O)c1c(NC(=O)CSc2nnc(-c3ccco3)n2C)sc(C)c1C | nt | nt | i | nt | nt | nt
Cc1oc2c(cc(NS(=O)(=O)c3ccc4c5c(cccc35)C(=O)N4)c3ccccc32)c1C(=O)OC(C)C | 89 | i | nt | i | i | nt
Cn1c(-c2nnn(-c3ccc(F)cc3)n2)cc2ccccc21 | nt | nt | i | nt | nt | nt
COc1ccccc1NS(=O)(=O)c1cc(C(=O)NCCN2CCOCC2)ccc1Cl | i | i | i | i | i | i
CCn1c(COc2ccccc2)nnc1SCC(=O)CC(=O)Nc1ccccc1OC | i | i | i | i | 2.1 | i
Cc1cc(NC(=O)c2ccc(S(=O)(=O)N(C)C)cc2)no1 | i | i | i | i | i | i
Cc1ccccc1Nc1nc(N)nc(CSc2nnc3sc4ccccc4n23)n1 | i | i | i | i | 2.4 | i
Cn1c(Oc2ccc(Cl)cc2)c(C=O)c2ccccc21 | i | i | i | 58 | i | nt
COc1ccc(/C=N\NS(=O)(=O)c2ccc(Br)cc2)cc1COc1ccccc1[N+](=O)[O-] | nt | nt | i | nt | nt | nt
O=C(O)Cc1ccc(NC(=O)c2ccc(NC(=O)c3ccco3)cc2)cc1 | i | i | i | i | i | nt
Cc1ccc2cc(CN(CC3CCCO3)S(=O)(=O)c3c(C)ccc4nsnc34)c(=O)[nH]c2c1 (stereo not drawn) | 52 | i | i | i | i | i
C(=N\Nc1nc(Nc2ccccc2)nc(N2CCOCC2)n1)/c1c[nH]c2ccccc12 | 88 | i | i | 100 | i | nt
O=C(c1ccccc1)c1ccc(OCCCN2CCCCC2)cc1 | i | i | i | i | i | nt
Cc1nn(-c2ccccc2)c(N)c1C(O)(CSc1nccn1C)C(F)(F)F (stereo not drawn) | 86.8 | i | i | 92.7 | i | nt
CCn1c(O)c(C=Nc2ccccc2)n(-c2ccccc2)c1=S | i | i | i | i | i | nt
CCC1(C)Cc2ccccc2-c2nc3n(c(=O)c21)CC(C(=O)O)S3 (stereo not drawn) | 69 | i | i | i | i | i
CCOc1cc(C)c(C(C)C)cc1S(=O)(=O)N1CCN(C)CC1 | i | i | i | i | i | i
CCCc1ccc(-c2cc(C(=O)NCCc3ccc(S(N)(=O)=O)cc3)c3ccccc3n2)cc1 | 98 | i | i | i | i | nt
CCOc1cccc(-c2nc(C(N)=O)c3[nH]c(=O)n(-c4cccc(Cl)c4)c3n2)c1O | i | i | i | i | i | i
COCCCn1c(SCC(=O)N2CCCCC2C)nnc1-c1ccco1 (stereo not drawn) | i | i | i | i | i | nt
CCCCCOC(=O)C1=C(C)Nc2nnnn2C1c1ccccc1Cl (stereo not drawn) | i | i | i | i | i | nt
COc1ccc(CNC(=O)COC(=O)c2cnccn2)cc1 | i | i | i | 64.4 | i | nt
Cc1ccc(C)c(C(=O)NC2CC(C)(C)NC(C)(C)C2)c1 | i | i | i | 54.2 | i | i
COc1ccc(NC(=O)C2CCCN(S(=O)(=O)c3cccc4cccnc34)C2)c(OC)c1 (stereo not drawn) | i | i | i | i | i | i
COc1ccccc1CNS(=O)(=O)c1ccc2c(c1)oc(=O)n2C | i | i | i | 97.7 | 2.9 | nt
SMILES | CYP2C9 inh | CYP2C19 act | DAT uptake mod | CYP2C19 inh | CYP2C9 activ | D1 allo mod
CSc1ccc(-c2nnn(CC(=O)NCc3ccccc3)n2)cc1 | i | i | i | i | i | nt
c1ccc(N(c2ccccc2)c2nc(N3CCOCC3)nc(N3CCOCC3)n2)cc1 | i | i | nt | i | i | i
CCCCN(CCCC)Cc1cc2ccccc2c2c1COC2 | i | i | i | i | i | nt
c1cncc(CNc2c3c(nc4nnnn24)CCCC3)c1 | i | i | i | 68 | i | nt
CC1(C)CC(=O)C2=C(C1)N(C1CCCCC1)C(=O)C2(O)C(F)(F)F (stereo not drawn) | i | i | i | i | i | nt
CCc1ccc2oc(-c3cc(N)cc(C)c3O)nc2c1 | 93.7 | i | i | 95.1 | i | nt
CCOc1cc(S(=O)(=O)NC2CCCCC2)ccc1F | 60 | i | i | 80 | i | nt
CCOC(=O)C1(C(=O)OCC)CC1c1ccccc1 (stereo not drawn) | i | i | i | i | i | nt
COc1ccc(OC)c(C(O)c2coc3ccc(O)c(CN4CCOCC4)c23)c1 (stereo not drawn) | 54 | i | i | 58 | i | nt
COC(=O)c1ccc(C2c3c(n[nH]c3C)C(=O)N2c2ccc(C)cc2)cc1 (stereo not drawn) | 62.6 | i | i | 77.0 | i | i
N#CC1=C(N)Oc2n[nH]c(-c3cccs3)c2C1C1C=CCCC1 (stereo not drawn) | i | i | i | i | i | nt
CC1(C(=O)N2CC3(CC(c4ccccc4)=NO3)C[C@H]2C(=O)NCC(N)=O)CC1 (stereo partly drawn) | i | i | i | i | i | nt
Cc1oc(-c2ccccc2F)nc1CS(=O)(=O)CC(=O)N1CCc2ccccc21 | i | i | i | i | i | i
O=C(Cn1nc(-c2ccccc2)c2ccccc2c1=O)NCCN1CCOCC1 | i | i | i | i | i | i
CS(=O)(=O)N(Cc1ccc(Cl)cc1)c1ccc(C(=O)NCCC2=CCCCC2)cc1 | i | i | i | i | i | nt
COC(=O)c1ccccc1NS(=O)(=O)c1ccc2c3c(cccc13)C(=O)N2 | 100 | i | i | 76 | i | i
COc1ccc(NCc2cc3ccccc3[nH]c2=O)cc1 | i | i | i | 81.6 | i | nt
CCOC(=O)c1ccc(OCC(=O)c2ccc(O)cc2O)cc1 | i | i | i | i | i | i
CCOC(=O)c1ccc(Nc2nc(C(=O)OCC)nc3ccccc23)cc1 | i | i | i | 56 | i | nt
Cc1nc(NC(=O)c2ccccc2)sc1-c1csc(NCc2ccco2)n1 | i | i | i | 89 | i | i
CCn1cc(S(=O)(=O)CC(=O)Nc2cc(C)ccc2C)c2ccccc21 | i | i | i | 96 | i | i
COc1ccc(-c2[nH]ncc2-c2cnc(C)s2)c(O)c1 | i | i | i | 90 | i | i
CN(C)c1ccc(C(C(=O)NC(C)(C)C)N(C(=O)c2csnn2)C2CC2)cc1 (stereo not drawn) | i | i | i | i | i | i
O=C(NCc1ccco1)[C@@H]1CSC2c3ccccc3C(=O)N21 (stereo partly drawn) | i | i | i | 57 | i | i

From PubChem BioAssay
